Read-out in assay [1]: Transforming growth factor beta 1 (TGFb1), TGFB1 (gene 7040)
In words: BSK_KF3CT_TGFb1: BioMAP Diversity Plus: KF3CT Assay for Transforming growth factor beta 1 (TGFb1) Biomarker Activity (AID 2283072). Conditions: primary human keratinocytes with fibroblasts; actives raise or lower the signal. An outline of the steps: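 Primary human skin cells (keratinocytes, foreskin fibroblasts) were co-cultured, exposed to test chemical and sampled at 24 h. TGF-b1 levels were measured by ELISA and fitted bidirectionally relative to DMSO.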

Read-out in assay [2]: C-C motif chemokine 2 (Homo sapiens) (UniProt P13500)
In words: BSK_KF3CT_MCP1: BioMAP Diversity Plus: KF3CT Assay for Monocyte Chemoattractant Protein 1 (MCP1/CCL2) Biomarker Activity (AID 2283073). Conditions: primary human keratinocytes with fibroblasts; actives raise or lower the signal. An outline of the steps: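 Human keratinocyte plus foreskin fibroblast primary co-culture exposed to chemical for 24 h. MCP-1 levels measured by ELISA. Bidirectional curve fitting relative to DMSO negative control as baseline.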

Read-out in assay [3]: Matrix Metallopeptidase 9 (MMP9), MMP9 (gene 4318)
In words: BSK_KF3CT_MMP9: BioMAP Diversity Plus: KF3CT Assay for Matrix Metallopeptidase 9 (MMP9) Biomarker Activity (AID 2283074).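 As to AC50: MMP9 protein level quantified by ELISA in the co-culture.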 Particulars: primary human keratinocytes with fibroblasts; actives raise or lower the signal. An outline of the steps: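 Keratinocyte plus foreskin fibroblast human primary skin co-culture was dosed with chemical and MMP-9 was quantified by ELISA 24 h later. Bidirectional curve fitting used DMSO as negative control and activity baseline.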

Read-out in assay [4]: urokinase plasminogen activator (uPA), PLAU (gene 5328)
Kind of assay: BSK_KF3CT_uPA: BioMAP Diversity Plus: KF3CT Assay for urokinase plasminogen activator (uPA) Biomarker Activity (AID 2283075). Particulars: primary human keratinocytes with fibroblasts; actives raise or lower the signal. An outline of the steps: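 Human keratinocyte plus foreskin fibroblast primary co-culture exposed to chemical for 24 h. uPA levels were quantified by ELISA, and activity was fitted bidirectionally against a DMSO negative-control baseline.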

Read-out in assay [5]: CD40, CD40 (gene 958)
In words: BSK_LPS_CD40: BioMAP Diversity Plus: LPS Assay for CD40 Biomarker Activity (AID 2283076). Conditions: primary human HUVEC with PBMC; actives raise or lower the signal. In short, it runs like this:
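Primary human umbilical vein endothelial cells co-cultured with peripheral blood mononuclear cells, LPS-stimulated, were dosed with chemical and read 24 h later. CD40 levels were measured by ELISA and fitted bidirectionally against DMSO as negative control and baseline.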

Read-out in assay [6]: E-selectin (Homo sapiens) (UniProt P16581)
Kind of assay: BSK_LPS_Eselectin: BioMAP Diversity Plus: LPS Assay for Eselectin Biomarker Activity (AID 2283077). Conditions: primary human HUVEC with PBMC; actives raise or lower the signal. In short, it runs like this: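 Human umbilical vein endothelial cells co-cultured with peripheral blood mononuclear cells under LPS stimulation; E-selectin measured by ELISA 24 h after chemical dosing. Activity fitted bidirectionally against DMSO as negative control and baseline.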

Read-out in assay [7]: Interleukin-8 (IL8), CXCL8 (gene 3576)
In words: BSK_LPS_IL8: BioMAP Diversity Plus: LPS Assay for Interleukin-8 (IL8) Biomarker Activity (AID 2283078). Conditions: primary human HUVEC with PBMC; actives raise or lower the signal. In short, it runs like this:
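Human umbilical vein endothelial cells co-cultured with PBMC were stimulated with LPS; IL-8 levels were measured by ELISA 24 h after chemical dosing. Activity was fitted bidirectionally against DMSO as negative control and baseline.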

The nature of assay [8]: BSK_LPS_SRB: Viability Assessment in the BioMAP Diversity Plus: LPS Assay (AID 2283079).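 Also: total protein by sulforhodamine B absorbance as a cytotoxicity measure; measured one day after compound addition; fitted in both directions against DMSO so loss or gain of signal counts.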 Conditions: primary human HUVEC with PBMC. An outline of the steps: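 Human umbilical vein endothelial cells co-cultured with PBMC (LPS system) were dosed for 24 h. Total protein was stained with 0.1% sulforhodamine B after 10% TCA fixation, read at 560 nm, and fitted bidirectionally against DMSO baseline.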

Read-out in assay [9]: Interleukin-1 alpha (IL1a), IL1A (gene 3552)
In words: BSK_LPS_IL1a: BioMAP Diversity Plus: LPS Assay for Interleukin-1 alpha (IL1a) Biomarker Activity (AID 2283080). Particulars: primary human HUVEC with PBMC; actives raise or lower the signal. An outline of the steps: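 Human umbilical vein endothelial cells co-cultured with peripheral blood mononuclear cells were LPS-stimulated and exposed to test chemicals for 24 h. IL-1 alpha was quantified by ELISA, with bidirectional curve fitting against DMSO as the negative control and baseline.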

Read-out in assay [10]: Monocyte Chemoattractant Protein-1 (MCP1), CCL2 (gene 6347)
In words: BSK_LPS_MCP1: BioMAP Diversity Plus: LPS Assay for Monocyte Chemoattractant Protein-1 (MCP1) Biomarker Activity (AID 2283081). Conditions: primary human HUVEC with PBMC; actives raise or lower the signal. In short, it runs like this: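 HUVEC plus PBMC co-culture (human primary cells, LPS system) exposed to test chemical for 24 h; MCP-1 measured by ELISA. Bidirectional curve fitting against DMSO baseline; parallel SRB total-protein staining flags overt cytotoxicity.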

The nature of assay [11]: BSK_LPS_PGE2: BioMAP Diversity Plus: LPS Assay for Prostaglandin E2 (PGE2) Biomarker Activity (AID 2283082).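 As to AC50: secreted prostaglandin E2 measured by ELISA in LPS-stimulated co-culture.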 Conditions: primary human HUVEC with PBMC; actives raise or lower the signal. An outline of the steps:
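LPS-activated HUVEC/PBMC co-culture; cmpd dosed, 24 h; PGE2 by ELISA; bidirectional fit vs DMSO; SRB (0.1%, TCA-fixed, 560 nm) in parallel plates for overt cytotox.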

Read-out in assay [12]: Macrophage colony-stimulating factor (MCSF), CSF1 (gene 1435)
Kind of assay: BSK_LPS_MCSF: BioMAP Diversity Plus: LPS Assay for Macrophage colony-stimulating factor (MCSF) Biomarker Activity (AID 2283083). Particulars: primary human HUVEC with PBMC; actives raise or lower the signal. An outline of the steps: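 Human umbilical vein endothelial cells co-cultured with peripheral blood mononuclear cells were exposed to compound for 24 h. M-CSF levels were measured by ELISA, and bidirectional curve fitting used DMSO as the negative control and baseline.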

Read-out in assay [13]: Tissue Factor, F3 (gene 2152)
In words: BSK_LPS_TissueFactor: BioMAP Diversity Plus: LPS Assay for Tissue Factor Biomarker Activity (AID 2283084). Particulars: primary human HUVEC with PBMC; actives raise or lower the signal. An outline of the steps: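 Human umbilical vein endothelial cells co-cultured with peripheral blood mononuclear cells were dosed and stimulated with LPS. Cell-surface CD142 was quantified by ELISA at 24 h. Activity was fitted bidirectionally against DMSO baseline.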

Read-out in assay [14]: Tumor necrosis factor (Homo sapiens) (UniProt P01375)
In words: BSK_LPS_TNFa: BioMAP Diversity Plus: LPS Assay for Tumour Necrosis Factor alpha (TNFa) Biomarker Activity (AID 2283085). Particulars: primary human HUVEC with PBMC; actives raise or lower the signal. An outline of the steps: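 Read-out is ELISA of TNFa in primary human endothelial cell–PBMC co-cultures at 24 h after compound. Activity in either direction was fitted against DMSO.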

Read-out in assay [15]: Vascular cell adhesion molecule 1 (VCAM1), VCAM1 (gene 7412)
In words: BSK_LPS_VCAM1: BioMAP Diversity Plus: LPS Assay for Vascular cell adhesion molecule 1 (VCAM1) Biomarker Activity (AID 2283086). Conditions: primary human HUVEC with PBMC; actives raise or lower the signal. In short, it runs like this: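 HUVEC + PBMC co-culture, LPS system; compound 24 h; VCAM-1 by ELISA; bidirectional fit vs DMSO control; parallel SRB (0.1%, TCA-fixed, 560 nm) for cytotoxicity.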

Read-out in the next assay: CD38, CD38 (gene 952)
In words: BSK_SAg_CD38: BioMAP Diversity Plus: SAg Assay for CD38 Biomarker Activity (AID 2283087). Conditions: primary human HUVEC with PBMC; actives raise or lower the signal. An outline of the steps:
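Human HUVEC plus PBMC co-culture stimulated with superantigen; CD38 measured by ELISA 24 h after chemical dosing. Fluorescence read-out, bidirectional fit against DMSO; cytotoxicity tracked in parallel by SRB and Alamar Blue.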

Read-out in assay [16]: CD40, CD40 (gene 958)
Kind of assay: BSK_SAg_CD40: BioMAP Diversity Plus: SAg Assay for CD40 Biomarker Activity (AID 2283088). Particulars: primary human HUVEC with PBMC; actives raise or lower the signal. In short, it runs like this:
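Human umbilical vein endothelial cells co-cultured with PBMC; CD40 levels measured by ELISA with fluorescence read-out 24 h after chemical dosing. Gain or loss of signal fitted bidirectionally against DMSO baseline.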

Read-out in a further assay: CD69, CD69 (gene 969)
In words: BSK_SAg_CD69: BioMAP Diversity Plus: SAg Assay for CD69 Biomarker Activity (AID 2283089). Particulars: primary human HUVEC with PBMC; actives raise or lower the signal. In short, it runs like this: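 Endothelial/PBMC co-culture; chemical added; 24 h incubation; CD69 ELISA with fluorescence detection; bidirectional fit vs DMSO.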

Read-out in assay [17]: Monocyte Chemoattractant Protein-1 (MCP1), CCL2 (gene 6347)
In words: BSK_SAg_MCP1: BioMAP Diversity Plus: SAg Assay for Monocyte Chemoattractant Protein-1 (MCP1) Biomarker Activity (AID 2283090). Conditions: primary human HUVEC with PBMC; actives raise or lower the signal. An outline of the steps:
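MCP-1 levels in the endothelial–PBMC SAg co-culture were quantified by ELISA at 24 h post-dosing; both increases and decreases versus DMSO scored. Cytotoxicity monitored by SRB total protein in parallel cultures.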

Read-out in assay [18]: E-selectin (Homo sapiens) (UniProt P16581)
Kind of assay: BSK_SAg_Eselectin: BioMAP Diversity Plus: SAg Assay for Eselectin Biomarker Activity (AID 2283091). Particulars: primary human HUVEC with PBMC; actives raise or lower the signal. An outline of the steps:
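HUVEC co-cultured with PBMC, compound dosed then read at 24 h; E-selectin measured by ELISA. Activity fitted bidirectionally against DMSO as negative control and baseline.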

The source made the active and inactive calls. The calls were made as follows: active = hit-call score of the fitted dose curve at least 0.9, where 1 is the maximum; inactive = score below 0.9.

Chain of Tumor necrosis factor (Homo sapiens) (P01375 whole entry, looked up): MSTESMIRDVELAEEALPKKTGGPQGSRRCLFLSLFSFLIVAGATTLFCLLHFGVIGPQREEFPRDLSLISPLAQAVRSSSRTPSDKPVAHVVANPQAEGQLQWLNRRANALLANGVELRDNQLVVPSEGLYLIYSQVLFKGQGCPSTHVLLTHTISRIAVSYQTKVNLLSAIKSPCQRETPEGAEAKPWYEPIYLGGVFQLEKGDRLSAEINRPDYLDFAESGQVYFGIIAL
Chain of E-selectin (Homo sapiens) (P16581 whole entry, looked up): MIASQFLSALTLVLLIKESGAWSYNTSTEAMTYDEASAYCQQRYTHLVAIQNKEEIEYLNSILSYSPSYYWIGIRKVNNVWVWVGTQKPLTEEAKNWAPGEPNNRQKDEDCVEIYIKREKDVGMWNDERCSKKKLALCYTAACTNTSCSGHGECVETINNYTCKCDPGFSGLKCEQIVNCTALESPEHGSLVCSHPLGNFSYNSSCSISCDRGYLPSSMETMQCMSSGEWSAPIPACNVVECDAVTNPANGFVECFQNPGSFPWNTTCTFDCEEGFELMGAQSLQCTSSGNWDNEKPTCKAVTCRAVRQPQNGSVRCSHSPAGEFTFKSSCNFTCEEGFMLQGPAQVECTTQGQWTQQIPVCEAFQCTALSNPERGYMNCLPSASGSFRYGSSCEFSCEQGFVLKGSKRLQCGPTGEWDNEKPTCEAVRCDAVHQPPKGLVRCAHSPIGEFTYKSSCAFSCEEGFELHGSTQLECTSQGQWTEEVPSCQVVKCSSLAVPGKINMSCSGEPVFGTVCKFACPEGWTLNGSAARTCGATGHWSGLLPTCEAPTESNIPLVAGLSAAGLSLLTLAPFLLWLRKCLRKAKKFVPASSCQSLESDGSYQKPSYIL

One may read the AC50 as the concentration giving half of the maximal activity seen. Turning to `O=C1CCC(C2CCCCC2)CC1`, the outcome was “inactive” in assay [1]; “inactive” in [4]; “inactive” in the assay with CD40, CD40 (gene 958) [5]; “inactive” in [6]; “inactive” in assay [7]; “inactive” in assay [8]. Besides, the result in [9], in assay [10], in [11], in assay [12], in assay [13] and in assay [14] was inactive. Moreover, the outcome was “inactive” in assay [15]; “inactive” in the assay with CD38, CD38 (gene 952); “inactive” with CD40, CD40 (gene 958) [16]; “inactive” in the assay with CD69, CD69 (gene 969); “inactive” in assay [17]; “inactive” in [18]. In addition, the AC50 in [2] was 29.6 µM (active); in [3] it was 31.8 µM (active).
In the case of `CCCCCc1ccc(N)cc1`, the outcome in assay [1] is “inactive”; in assay [2], “inactive”; in assay [4], “inactive”; in the assay with CD40, CD40 (gene 958) [5], “inactive”; in [6] it was “inactive”; in assay [7] it was “inactive”. The result in assay [8], in assay [9], in assay [10], in assay [12], in assay [13] and in [14] was inactive. For the same compound, the outcome in the assay with CD40, CD40 (gene 958) [16] was “inactive”; in the assay with CD69, CD69 (gene 969) it was “inactive”; in assay [17], “inactive”; in [18], “inactive”. The AC50 in [3] was 13.7 µM (active); in assay [11] it was 12 µM (active); in assay [15] it was 20 µM (active).
Turning to `OC12N=C(c3ccccc3)SC1Cc1cc(Cl)ccc12` (configuration not stated), the outcome in assay [1], in assay [2], in [3], in assay [4], in [6] and in assay [7] was inactive. The outcome in assay [8], in assay [10], in assay [11], in [12], in assay [13] and in assay [14] was inactive. Further, the outcome in the assay with CD69, CD69 (gene 969) is “inactive”; in assay [17], “inactive”; in assay [18], “inactive”. Further, the AC50 was 25.3 µM (active) in assay [9]; 10.3 µM (active) in [15]; 20 µM (active) in the assay with CD40, CD40 (gene 958) [16].

These data come from PubChem BioAssay (EPA / NIEHS).
